{
  "source": "PubChem BioAssay (NCATS)",
  "note": "Inconclusive results are not listed. Values without a mark were called inactive. The source made the active and inactive calls. Calls come from the whole dose curve; as a rule, active = well fitted inhibition curve with a large enough effect; inconclusive = small, poorly fitted or top-dose-only effect; inactive = flat fitted curve, though single readings scatter. Where a SMILES comes first, the peptide text is derived from it. The star is where a group is joined. AMC = Cc1cc(=O)oc2cc(N*)ccc12; Cbz = O=C(OCc1ccccc1)*",
  "data": [
    {"test_system": "NIH3T3", "assay": "Cytotoxic Profiling of Annotated Libraries Using Quantitative High-Throughput Screening (AID 1296008); note: nearly all actives have a fitted effect of over 60% in size; for max response: % is set by controls: 0 for no effect and ±100 for the full control effect", "details": "Five cell lines viability, CellTiter-Glo ATP luminescence, 48-72 h; max response: stronger effect = lower value", "method_in_brief": "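Cytotoxicity was measured as CellTiter-Glo ATP luminescence, read after 10 min at room temperature. Compound treatment of the cells lasted 48 or 72 hr at 37 degrees Celsius in a qHTS format.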", "units": {"max response": "%"}, "values": [
      {"smiles": "CC1(C)CCC[C@]2(C)C1CC=C(CO)[C@H]2CC/C(=C/CO)CO", "note": "(some centres undefined)", "max response": 1.71},
      {"smiles": "C[C@@]1(C(=O)O)CCC[C@@]2(C)C3=CC[C@H]4C[C@@]3(CC[C@H]12)CC4(O)CO", "note": "(some centres undefined)", "outcome": "inactive"},
      {"smiles": "Cc1c(NC(=O)N2CCOCC2)ccc2c1c1ccccc1n2C(C)C", "max response": -1.53},
      {"smiles": "CC[C@H]1OC(=O)[C@H](C)[C@@H](O[C@H]2C[C@@](C)(OC)[C@@H](O)[C@H](C)O2)C(C)[C@@H](O[C@@H]2O[C@H](C)C[C@H](N(C)C)[C@H]2O)[C@](C)(O)C[C@@H](C)CN(C)[C@H](C)[C@@H](O)[C@]1(C)O", "note": "(some centres undefined)", "outcome": "inactive"},
      {"smiles": "CC(C)c1ccc2c(c1)C(O)CC1C(C)(CO)CCCC21C", "note": "(centres undefined)", "max response": -1.6},
      {"smiles": "O=C1C[C@@]2(C(=O)N1)C(=O)N(Cc1ccc(Br)cc1F)C(=O)c1cccn12", "max response": 1.31},
      {"smiles": "CC(=O)OC12CC(C)C(OC(=O)c3ccccc3)C1/C=C(/C)C(OC(=O)c1ccccc1)CC(=O)C(C)(C)/C=C/C(C)C2=O", "note": "(centres undefined)", "max response": 1.94},
      {"smiles": "COC(=O)C(CC1(O)c2ccccc2N2C(=O)C(C)(C)N(O)C21)n1cnc2ccccc2c1=O", "note": "(centres undefined)", "max response": 2.61},
      {"smiles": "C=C1[C@@H]2CC[C@@]3(C)[C@H](c4ccoc4)OC(=O)C[C@]13O[C@H]1CC(=O)C(C)(C)[C@H](C(O)C(=O)OC)[C@]12C", "note": "(some centres undefined)", "outcome": "inactive"},
      {"smiles": "COC(=O)C1=COC(O[C@@H]2O[C@H](CO)[C@@H](O)[C@H](O)[C@H]2O)/C(=C\\COC(=O)/C=C/c2ccccc2)C1CC(=O)OCCc1ccc(O)cc1", "note": "(some centres undefined)", "outcome": "inactive"},
      {"smiles": "COc1cc(C(C)=O)ccc1O[C@@H]1O[C@H](CO[C@@H]2OC[C@@H](O)[C@H](O)[C@H]2O)[C@@H](O)[C@H](O)[C@H]1O", "outcome": "inactive"},
      {"smiles": "CC1(C)[C@@H]2CC=C(CO[C@@H]3O[C@H](CO[C@@H]4OC[C@H](O)[C@H](O)[C@H]4O)[C@@H](O)[C@H](O)[C@H]3O)[C@H]1C2", "outcome": "inactive"},
      {"smiles": "CCC(C)/C=C(C)/C=C/C(=O)C1CCC(O)C(C)(O)C1=O", "note": "(centres undefined)", "outcome": "inactive"},
      {"smiles": "O=C(/C=C/c1ccc(O)c(O)c1)O[C@H]1[C@H](OC2CCCCC2O)O[C@H](CO)[C@@H](O)[C@@H]1O", "note": "(some centres undefined)", "outcome": "inactive"},
      {"smiles": "C=C1CCC2C(C)(C)CC(O)CC2(C)C1CCC(C)CCOC(=O)CCC(=O)O", "note": "(centres undefined)", "outcome": "inactive"},
      {"smiles": "O=C(O)CC(CCc1ccccc1)OC1OC(CO)C(O)C(O)C1O", "note": "(centres undefined)", "outcome": "inactive"},
      {"smiles": "CC(O)/C=C/C1(O)C(C)C(O)C(O[C@@H]2O[C@H](CO)[C@@H](O)[C@H](O)[C@H]2O)CC1(C)C", "note": "(some centres undefined)", "outcome": "inactive"},
      {"smiles": "CC1(C)CC[C@]2(C(=O)O[C@@H]3O[C@H](CO)[C@@H](O)[C@H](O)[C@H]3O)CC[C@]3(C)C(=CCC4[C@@]5(C)C[C@@H](O)[C@H](O)[C@@](C)(CO)C5[C@H](O)C[C@]43C)C2[C@@H]1O", "note": "(some centres undefined)", "outcome": "inactive"},
      {"smiles": "CN1C(=O)N(c2cc(Cl)cc(Cl)c2)C(=O)[C@@]1(C)Cc1ccc(Br)cc1", "outcome": "inactive"},
      {"smiles": "O=C(Nc1ccccc1)Nc1ccc(-c2ccc(C(=O)C3CCCC3C(=O)O)cc2)cc1", "note": "(centres undefined)", "outcome": "inactive"},
      {"smiles": "C=C1C(O)CCC2(C)CC3(OC)OC(=O)C(C)=C3CC12", "note": "(centres undefined)", "outcome": "inactive"},
      {"smiles": "O=C(O)c1ccnc2cc(C(OCC3CCC(F)(F)CC3)c3ccccc3Cl)[nH]c12", "note": "(centres undefined)", "outcome": "inactive"},
      {"smiles": "CCCCOc1nc(N)c2c(n1)N(Cc1cccc(CN3CCCC3)c1)CC(=O)N2", "outcome": "inactive"},
      {"smiles": "CC1CC=C2C1CC1(O)C(=O)CC2(C)C1(C)CO", "note": "(centres undefined)", "outcome": "inactive"},
      {"smiles": "O=C(OCC1=CC(Cl)C(O)C(OC(=O)c2ccccc2)C1O)c1ccccc1", "note": "(centres undefined)", "max response": 1.71},
      {"smiles": "O=C(OC1C=C(CO)C2C(OC3OC(CO)C(O)C(O)C3O)OC=CC12O)c1ccc(O)cc1", "note": "(centres undefined)", "max response": -4.5},
      {"smiles": "CC(=O)c1ccc(O[C@@H]2O[C@H](CO[C@@H]3OC[C@@H](O)[C@H](O)[C@H]3O)[C@@H](O)[C@H](O)[C@H]2O)cc1", "outcome": "inactive"},
      {"smiles": "Cc1cc(=O)oc2cc(NC(=O)[C@H](CCC(=O)O)NC(=O)[C@H](CC(C)C)NC(=O)[C@H](CC(C)C)NC(=O)OCc3ccccc3)ccc12", "note": "(Cbz-Leu-Leu-Glu-{AMC})", "max response": -20.3},
      {"smiles": "Fc1ccccc1-c1nc2ccn(Cc3ccc(-c4ccc(C(F)(F)F)cc4C(F)(F)F)nn3)cc-2n1", "max response": -4.04}
    ]}
  ]
}
